Measured values taken from PubChem BioAssay AID602141 (Sanford-Burnham Center for Chemical Genomics, 2011).
In all, about 360,000 compounds went through this assay and about 1,300 (0.36%) were called active.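 How the source made its calls: active means corrected activity change at or below -50% at 5 µM; inactive means the rest.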 Shown is part of a subset that was picked to be rich in actives.

Assay: cytotoxicity in KKLEB CF airway cells, primary screen, cytotoxicity control for CF NF-kB inhibitor project, cell-based, uHTS, fluorescence assay plates (AID 602141)
Settings: KKLEB CF airway cells viability, ATPlite luminescence, overnight; at 5 µM; hits give low values; cells stimulated with P. aeruginosa culture filtrate

SMILES | activity change (cytotoxicity)
CC(=O)NCCn1c(SCC(=O)Nc2ccc(C)cc2)nc2ccccc2c1=O | 4.4% (inactive)
CCOc1ccc(-c2cc(C(=O)N/N=C/c3ccc(O)cc3)c3ccccc3n2)cc1 | -15.6% (inactive)
Cc1cc(C)cc(NC(=O)N(C)Cc2ccccc2)c1 | 1.9% (inactive)
N#CC(=C1SC=CS1)c1nc(-c2ccccc2)cs1 | 9.6% (inactive)
Cc1ccc2c(c1)N(CC(=O)N1CCC(O)CC1)C(=O)CO2 | 7.7% (inactive)
C=CCOc1nc2c(c(=O)n(C)c(=O)n2C)n1Cc1ccc(Cl)cc1Cl | 9.5% (inactive)
CS(=O)(=O)N(CC(=O)N/N=C/c1ccccn1)c1ccc(Oc2ccccc2)cc1 | 1.8% (inactive)
c1ccc2c(c1)OCC(c1nn3cnnc3s1)O2 (configuration not stated) | 0.1% (inactive)
CC(Oc1ccc(F)cc1F)C(=O)/C=C/N(C)C (configuration not stated) | 4.1% (inactive)
Cn1c(-c2ccco2)nc2cc3ccccc3cc21 | -57.4% (active)
O=C(c1ccc2c(c1)OCO2)N1CCNc2ccccc2C1 | 4.7% (inactive)
COc1cccc(C(=O)Oc2cc(C)[nH]c(=O)c2[N+](=O)[O-])c1 | 0.5% (inactive)
CCN1CCC(O)(/C=C/c2ccc(C)cc2)C(C(=O)/C=C/c2ccc(C)cc2)C1 (configuration not stated) | -73.7% (active)
Cc1ccc2c(c1)N(C(=O)CCC(=O)N1CCc3ccccc3C1)CCO2 | -2.8% (inactive)
COc1ccc(C2=NO[C@@H]3C(=O)N(Cc4ccccc4)C(=O)[C@H]23)cc1OC | -0.3% (inactive)
COc1ccc(CCNC(=O)CN(c2ccccc2)S(C)(=O)=O)cc1OC | 8.4% (inactive)
CC(C[N+](C)(C)C)OC(N)=O (configuration not stated) | -65.7% (active)
CCn1cc(NC(=O)Nc2ccc(OC)c(OC)c2)c(C(N)=O)n1 | -3.5% (inactive)
C=C(C)C(=O)O[C@H]1C/C(C)=C\C(=O)/C=C(\C)[C@H](O)[C@@H]2OC(=O)C(=C)[C@@H]21 | -78.6% (active)
CCOc1ccccc1NS(=O)(=O)c1cc2c3c(c1)C(C)C(=O)N3CCC2 (configuration not stated) | 7.2% (inactive)
COc1ccc([C@H]2CC(=O)C=C(/C=C/c3ccccc3)C2)cc1 | 9.7% (inactive)
Fc1ccc(OCc2nn3c(Cn4nnc5ccccc54)nnc3s2)cc1 | -11.4% (inactive)
O=[N+]([O-])c1cc(S(=O)(=O)Nc2cccc(Cl)c2)ccc1N=Nc1c(O)[nH]c2ccccc12 | -80% (active)

SMILES | activity change (cytotoxicity)
O=C(Nc1nc(-c2ccncc2)cs1)C1COc2ccccc2O1 (configuration not stated) | -70.7% (active)
CCCc1ccc(OCCNC(=O)c2ccccc2Br)cc1 | -6.1% (inactive)
CC(C)OC(=O)c1ccc(NCc2cc(O)ccc2O)cc1Cl | -51.3% (active)
COc1cccc(OCc2cc(/C=N/NC(=O)c3nc(Cl)c(Cl)c(N)c3Cl)ccc2OC)c1 | -5.4% (inactive)
COc1c(C=O)c(CCN(C)C(=O)c2ccc(F)cc2)cc2c1OCO2 | -9% (inactive)
CCOc1ccc(NC(=O)COC(=O)C2CCC(=O)N2)c([N+](=O)[O-])c1 (configuration not stated) | -7.5% (inactive)
O=C1CN(C(=O)c2ccccc2F)C(c2ccc(F)cc2)c2cc(F)ccc2N1 (configuration not stated) | 11.6% (inactive)
CCN1CCC2(CC1)N=C(c1ccc(F)cc1)C(=S)N2C(=O)c1ccc(C)cc1 | 2.3% (inactive)
Cc1ccc(C=O)c([B-](F)(F)F)c1 | 7.5% (inactive)
CC(=O)NC(C(=O)NCC(N)=O)C(C)C (configuration not stated) | -4.4% (inactive)
O=C(O)CC12CC3CC(C1)CC(n1ncc(NCc4ccc(F)cc4)c(Cl)c1=O)(C3)C2 | -4.6% (inactive)
Cc1cccc(NC(=S)N2CCC(O)CC2)c1C | -5.6% (inactive)
COc1ccc(C(N)c2csc(NC(=O)Nc3cccc(C(F)(F)F)c3)n2)cc1 (configuration not stated) | -18.3% (inactive)
COC(=O)c1sc(-c2ccc(C(C)(C)C)cc2)cc1NC(=O)/C=C/C(=O)O | -51.8% (active)
COC(=O)c1ccc(CNC(=O)C2CCC(=O)N(Cc3ccccn3)C2)cc1 (configuration not stated) | -4.5% (inactive)
Cc1ccccc1OCC(=O)Nc1nc(C)c(C(=O)N(C)C)s1 | 2.2% (inactive)
Cc1ccc(S(=O)(=O)N(CC(=O)Nc2cccc([N+](=O)[O-])c2)Cc2ccc(Cl)cc2)cc1 | 10.5% (inactive)
COc1ccc(C(=O)Nc2ccccc2C(=O)N/N=C/c2ccc(O)c(OC)c2)cc1 | -87.3% (active)
S=c1[nH]cc(-c2ccc(Cl)cc2)n1-c1ccccc1 | 6.2% (inactive)
COc1ccc(C(=O)CCC(=O)Nc2cccnc2)c(OC)c1 | -8.9% (inactive)
Cc1csc(NC(=O)CSc2ccc(-c3ccc(F)cc3)nn2)n1 | 8.5% (inactive)
COc1cccc(OC)c1C(=O)Nc1ccc(Cc2ccncc2)cc1 | -3.9% (inactive)
Cc1ccc(CNC(=O)COc2ccc(S(=O)(=O)NC(C)C)cc2)cc1 | -0.1% (inactive)

SMILES | activity change (cytotoxicity)
CCOC(=O)c1cnc(COc2ccccc2Cl)[nH]c1=O | 4.6% (inactive)
O=C(O)c1cccnc1Sc1ncnc2sc3c(c12)CCC3 | 15.9% (inactive)
COc1ccc(NC(=O)C2Cc3c(-c4ccc5c(c4)OCO5)ccnc3O2)cn1 (configuration not stated) | -19.2% (inactive)
Cc1ccc(C)c(NC(CC(=O)c2ccccc2)C(=O)OCC(=O)c2cccs2)c1 (configuration not stated) | 5.7% (inactive)
O=C(C1CCN(S(=O)(=O)c2ccc(Br)s2)CC1)N1CCN(C2CCCCC2)CC1 | 13.7% (inactive)
Cc1ccnc(SCC(=O)Nc2cccc(S(=O)(=O)N3CCOCC3)c2)n1 | 7.3% (inactive)
O=C(Cc1ccc(Cl)c(Cl)c1)Nc1ccc(SC(F)F)cc1 | -64.7% (active)
O=S(=O)(c1ccccc1)c1nc(Cc2ccccc2)oc1N1CCOCC1 | -0.9% (inactive)
CCN1CCN(C(=O)CN(C)S(=O)(=O)c2ccc(OC)cc2)CC1 | 3.4% (inactive)
Cn1c(CCNS(=O)(=O)c2ccc(F)cc2)nnc1SCc1cccnc1 | -4.1% (inactive)
CC(=O)Nc1ccc(NC(=O)CC2CCCC2)cc1 | 6.6% (inactive)
CC(=O)c1ccc(NC(=O)C(C)N(C)CC(=O)Nc2ccccc2Cl)cc1 (configuration not stated) | -7% (inactive)
CC(=O)OC(C)C[N+](C)(C)C (configuration not stated) | 3.7% (inactive)
NC(c1csc(NC(=O)Nc2cccc(C(F)(F)F)c2)n1)C1CCCCC1 (configuration not stated) | -57.8% (active)
Cc1ccc(S(=O)(=O)N2CCCCC2)cc1NC(=O)CCNC(=O)c1ccccc1Cl | 1.6% (inactive)
Cc1c(NC(=O)CN(C)CC(=O)Nc2ccc(F)c(F)c2F)c(=O)n(-c2ccccc2)n1C | 5.4% (inactive)
O=C(NC1=CC(=O)c2ccccc2C1=O)c1ccccc1 | -97.9% (active)
O=C(NCc1cccnc1)c1nc(-c2cccs2)no1 | -11.3% (inactive)
Cc1ccc(CC(=O)Nc2ccc(OC(F)F)c(Cl)c2)cc1C | 5.1% (inactive)
CCOc1ccc(NC(=S)NC(=O)/C=C/c2ccc(OC)cc2)c([N+](=O)[O-])c1 | -50.2% (active)
NC(c1ccccc1)c1csc(NC(=O)Nc2cccc(C(F)(F)F)c2)n1 (configuration not stated) | -17.2% (inactive)
O=C(NC(Nc1nc2ccc([N+](=O)[O-])cc2s1)(C(F)(F)F)C(F)(F)F)c1ccccc1 | -70.6% (active)
O=C(Nc1cccc([N+](=O)[O-])c1)N1CCc2ccccc2C1 | -12.4% (inactive)

SMILES | activity change (cytotoxicity)
O=C(CCl)N(Cc1cccc([N+](=O)[O-])c1)c1cccc(Cl)c1 | -96.2% (active)
O=C(O)CSCC(=O)Nc1ccc(C(F)(F)F)cc1 | -4% (inactive)
COc1ccc(-c2c(C#Cc3ccsc3)c3cc(-c4ccc(CN5CCOCC5)cc4)ccc3n2C)cc1 | -4.5% (inactive)
COc1ccc(C2CC(=O)C=C(NCC3CCCO3)C2)cc1 (configuration not stated) | 0% (inactive)
COc1ccc(/C=C/C(=O)NC(=S)N2CCCC(C(N)=O)C2)cc1 (configuration not stated) | -10.3% (inactive)
O=C(CSc1nc2nccnc2c(=O)n1Cc1cccs1)Nc1ccccc1F | -10.3% (inactive)
COc1ccc(NC(=O)/C(Cl)=C(/Cl)S(=O)Cc2ccc(C)cc2)cn1 (configuration not stated) | -105% (active)
COc1ccc(CN(C(=O)c2cccs2)c2nccs2)cc1OC | 5.6% (inactive)
O=C(/C(=N\O)n1cncn1)c1ccc(Br)cc1Br | -5.9% (inactive)
COc1ccccc1NC(=O)CSc1nnc(CNC(=O)c2ccccc2F)o1 | -0.3% (inactive)
CSc1ccc(CNC(=O)c2ccc(NC(=O)C3=CSCCO3)cc2)cc1 | -31.3% (inactive)
O=C(Nc1ccccc1Cl)c1ccccc1S(=O)(=O)c1ccccc1[N+](=O)[O-] | 4.2% (inactive)
CCNC(=O)CC1C(=O)N(c2ccc(F)cc2)C(=O)N1CCc1sccc1C (configuration not stated) | 15.4% (inactive)
COc1ccc(NC(=O)COC(=O)C2COc3ccccc3O2)cc1 (configuration not stated) | 12.9% (inactive)
CC[C@]12c3[nH]c4cc(CCC(=O)N(C)C)ccc4c3CCN1C(=O)[C@@H](CC(=O)NCCCn1ccnc1)C[C@@H]2C(=O)N1CCN(C(=O)C2CC2)CC1 | 0.6% (inactive)
O=C(COC(=O)/C(=C/c1cccs1)c1cccs1)NCc1ccccc1Cl | 4.5% (inactive)
CN(CC(=O)NCCc1ccccn1)S(=O)(=O)c1ccc(Cl)cc1 | 10.8% (inactive)
COc1ccc(S(=O)(=O)NC(CC(=O)NCc2ccccc2OC)c2ccco2)cc1 (configuration not stated) | 5% (inactive)
C=CCNC(=S)NNC(=O)COc1c(Cl)cc(Cl)cc1Cl | -16.4% (inactive)
Cc1cc(NC(=O)CSc2nc(C(C)C)nc3sc4c(c23)CCC(C)C4)no1 (configuration not stated) | -1.3% (inactive)
CC(C)N(Cc1nc(-c2ccc3c(c2)OCO3)no1)CC1CCC(=O)N1 (configuration not stated) | 7.7% (inactive)
O=C(Nc1ccncc1)c1c(F)cccc1F | -51.3% (active)
Cn1c(SCC(=O)Nc2ccc(Br)cc2F)nnc1-c1ccco1 | -9.6% (inactive)
